The source of these data is PubChem BioAssay (NCI).

Structures are written as SMILES. “And” between values parts separate entries of the source, which are not always exact repeats. Equal entries are not always repeated. Compounds without any hit were thinned out: in the full panel of roughly 83,000, 20% have a hit.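 Interpretation: 100, growth as untreated; towards 0, rising growth inhibition; 0, no net growth; 0 to -100, cell death. Compounds scoring below 10 were considered active.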 The source made the active and inactive calls.

For this test, the system named is OVCAR-3 ovarian. Put plainly: NCI-60 one-dose screen, 48 h (100 = growth as untreated, 0 = no growth, -100 = all killed). As to conditions: 10 µM unless noted.
As for `Cc1nc2ccccc2c(=O)n1-c1ccccc1F`, the growth was 107% (inactive). As to `C[C@]12CC[C@H]3[C@@H](C[C@@H]4SC(Nc5ccccc5)=N[C@@]45C/C(=N/O)CC[C@]35C)[C@@H]1CCC2=O`, the growth was 42.9% (inactive). The result for `N#CCN(CC#N)[N+](=O)[O-]` reads 108% (inactive). Take `O=C(O)c1ccccc1N(CCO)CCCl`: the growth is 111% (inactive). Regarding `O=[N+]([O-])c1cc(Cl)c(Cl)cc1Cl`, the growth is 119% (inactive). Take `CN1[C@@H](CC(=O)c2ccccc2)CCC[C@H]1CC(=O)c1ccccc1`: the growth is 101% (inactive).

With `O=Cc1cn(Cc2ccccc2)c2ccccc12`, the growth was 68.6% (inactive). The result for `OCCN=Cc1c[nH]c2ccccc12` reads 97.7% (inactive); that for `C=CC[PH+](c1ccccc1)c1ccccc1.C=CC[PH+](c1ccccc1)c1ccccc1.[Pt+2].[S-]c1nc2ccccc2[nH]1.[S-]c1nc2ccccc2[nH]1`, -23.3% (active).

Consider `O=NN1CCCCC1`, for which the growth is 112% (inactive). Turning to `COC(=O)C1=CCCN(C)C1`, the growth is 120% (inactive) and 118% (inactive).

As to `CC[C@H](C)[C@H](NC(=O)[C@H]1CCCCN1C)C(=O)N(C)[C@H](C[C@@H](OC(C)=O)c1cccc(C(=O)N[C@@H](Cc2ccccc2)C[C@H](C)C(=O)OC)n1)C(C)C`, the growth is -18.1% (active). As for `CC1(C)CN=C(NN=C(/C=C/c2ccc(C(F)(F)F)cc2)/C=C/c2ccc(C(F)(F)F)cc2)NC1`, the growth was -88% (active). For the compound `Cc1ccc(P(=O)(O)O)cc1`, the growth was 118% (inactive). As to `Nc1ccc2c(c1)Cc1cc(N)ccc1-2`, the growth is 87.6% (inactive).
